{
  "source": "the supplement of paper PMC7156485",
  "details_in_all_cases": "concentration: 10 µM; 24 h",
  "key": {"HCC1569 [1]": {"system": "HCC1569", "assay": "cell number relative to DMSO (% of DMSO); higher = more cells (less growth inhibition / toxicity)", "method_in_brief": "(§1)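 After 24 h at 37 °C with compounds at 10 µM, in triplicate, HCC1569 and TDF cells were fixed with 3.7% formaldehyde. Immunostaining used a rabbit anti-H1.0 antibody and an AlexaFluor 647 secondary, with DAPI, and six fields per well were imaged at ×10. H1.0 nuclear intensity or cell number is presented as percent of the plate control, from the median of replicates, with HCC1569 values smoothed for positional effects.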"}, "TDF [2]": {"system": "TDF", "assay": "cell number relative to DMSO (% of DMSO); higher = more cells (less growth inhibition / toxicity)", "method_in_brief": "as §1"}, "TDF [3]": {"system": "TDF", "assay": "H1.0 immunofluorescence intensity relative to DMSO (% of DMSO); higher = stronger H1.0 induction, active = 120 or more", "method_in_brief": "as §1"}, "HCC1569 [4]": {"system": "HCC1569", "assay": "H1.0 immunofluorescence intensity relative to DMSO (% of DMSO); higher = stronger H1.0 induction, active = 140 or more", "method_in_brief": "as §1"}},
  "note": "± gives the standard deviation of the averaged measurements.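 Wherever H1.0 immunofluorescence intensity relative to DMSO is given: TDF is a line of transformed human dermal fibroblasts of mesenchymal origin.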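 Wherever cell number relative to DMSO is given: TDF denotes transformed human dermal fibroblasts of mesenchymal origin.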",
  "data": [
    {"compound": "COc1ccc(Cl)cc1NC(=O)Nc1cc(C)nc2ccccc12", "note": "[N-(5-Chloro-2-methoxyphenyl)-N'-(2-methyl-4-quinolinyl)urea]", "values": [
      {"measurement": "cell number", "setting": "HCC1569 [1]", "value": 90},
      {"measurement": "cell number", "setting": "TDF [2]", "value": 103},
      {"measurement": "H1.0 immunofluorescence intensity", "setting": "TDF [3]", "value": "104 (inactive)"},
      {"measurement": "H1.0 immunofluorescence intensity", "setting": "HCC1569 [4]", "value": "148 (active)"}
    ]},
    {"compound": "Cc1scc2c1N(C(=O)CN1CCN(C)CC1)c1ccccc1NC2=O.Cl.Cl", "note": "[Telenzepine dihydrochloride]", "values": [
      {"measurement": "cell number", "setting": "HCC1569 [1]", "value": 107},
      {"measurement": "cell number", "setting": "TDF [2]", "value": 94},
      {"measurement": "H1.0 immunofluorescence intensity", "setting": "TDF [3]", "value": "99.8 (inactive)"},
      {"measurement": "H1.0 immunofluorescence intensity", "setting": "HCC1569 [4]", "value": "104 (inactive)"}
    ]},
    {"compound": "NCCS(=O)(=O)O", "note": "[Taurine]", "values": [
      {"measurement": "cell number", "setting": "HCC1569 [1]", "value": 98.1},
      {"measurement": "cell number", "setting": "TDF [2]", "value": 112},
      {"measurement": "H1.0 immunofluorescence intensity", "setting": "TDF [3]", "value": "96.4 (inactive)"},
      {"measurement": "H1.0 immunofluorescence intensity", "setting": "HCC1569 [4]", "value": "98.7 (inactive)"}
    ]},
    {"compound": "CC(=O)Nc1nnc(S(N)(=O)=O)s1", "note": "[Acetazolamide]", "values": [
      {"measurement": "cell number", "setting": "HCC1569 [1]", "value": 104},
      {"measurement": "cell number", "setting": "TDF [2]", "value": 106},
      {"measurement": "H1.0 immunofluorescence intensity", "setting": "TDF [3]", "value": "86.9 (inactive)"},
      {"measurement": "H1.0 immunofluorescence intensity", "setting": "HCC1569 [4]", "value": "83.3 (inactive)"}
    ]},
    {"compound": "CCCCCCCCCCCC=CCC=CCCCC(=O)O", "note": "[5(Z), 8(Z)-Eicosadienoic acid]", "values": [
      {"measurement": "cell number", "setting": "HCC1569 [1]", "value": 101},
      {"measurement": "cell number", "setting": "TDF [2]", "value": 96.9},
      {"measurement": "H1.0 immunofluorescence intensity", "setting": "TDF [3]", "value": "99.9 (inactive)"},
      {"measurement": "H1.0 immunofluorescence intensity", "setting": "HCC1569 [4]", "value": "99.3 (inactive)"}
    ]},
    {"compound": "FC(F)(F)c1cc(NC(=S)Nc2ccc(Br)cc2-c2nn[nH]n2)cc(C(F)(F)F)c1", "values": [
      {"measurement": "cell number", "setting": "HCC1569 [1]", "value": 90.3},
      {"measurement": "cell number", "setting": "TDF [2]", "value": 85.6},
      {"measurement": "H1.0 immunofluorescence intensity", "setting": "TDF [3]", "value": "90.2 (inactive)"},
      {"measurement": "H1.0 immunofluorescence intensity", "setting": "HCC1569 [4]", "value": "120 (inactive)"}
    ]},
    {"compound": "COCCOC(=O)C1=C(C)NC(C)=C(C(=O)OC(C)C)C1c1cccc([N+](=O)[O-])c1", "note": "(stereo unspecified) [Nimodipine]", "values": [
      {"measurement": "cell number", "setting": "HCC1569 [1]", "value": "100 ± 2.9"},
      {"measurement": "cell number", "setting": "TDF [2]", "value": "106 ± 3.4"},
      {"measurement": "H1.0 immunofluorescence intensity", "setting": "TDF [3]", "value": "91.6 (inactive)"},
      {"measurement": "H1.0 immunofluorescence intensity", "setting": "HCC1569 [4]", "value": "104 (inactive)"}
    ]},
    {"compound": "CC(C)=CCc1cc2c(cc1O)oc(=O)c1c3ccc(O)cc3oc21", "values": [
      {"measurement": "cell number", "setting": "HCC1569 [1]", "value": 106},
      {"measurement": "cell number", "setting": "TDF [2]", "value": 95.7},
      {"measurement": "H1.0 immunofluorescence intensity", "setting": "TDF [3]", "value": "94.4 (inactive)"},
      {"measurement": "H1.0 immunofluorescence intensity", "setting": "HCC1569 [4]", "value": "106 (inactive)"}
    ]},
    {"compound": "CCCCCC(O)C=CC1C2CC(CO2)C1CC=CCCCC(=O)O", "note": "(stereo unspecified)", "values": [
      {"measurement": "cell number", "setting": "HCC1569 [1]", "value": 102},
      {"measurement": "cell number", "setting": "TDF [2]", "value": 107},
      {"measurement": "H1.0 immunofluorescence intensity", "setting": "TDF [3]", "value": "93.7 (inactive)"},
      {"measurement": "H1.0 immunofluorescence intensity", "setting": "HCC1569 [4]", "value": "99.9 (inactive)"}
    ]}
  ]
}
